Measurements published in PubChem BioAssay (Tox21).
Several values for one entry are separate records, joined by “and”; a condition that tells them apart may be missing. Identical values can stand only once. Results filed as inconclusive are left out. Entries that show only a call come without a potency. More than one record can exist for a structure, and the calls need not agree. Activity calls are given as the source filed them. The call rests on the fitted dose curve; in most records, active means well fitted inhibition curve with a large enough effect in the repeat runs; inconclusive means weak or mixed curves; inactive means no such curve, though single readings can be large or run the other way.

target: Cytochrome P450 3A4 (Homo sapiens) (UniProt P08684); assay: Cytochrome P450 Family 3 Subfamily A Member 4 (CYP3A4) small molecule antagonists: luciferase reporter qHTS assay (AID 1671201); conditions: P450-Glo CYP3A4 enzyme, luciferin luminescence, 1 h; series mostly up to 115 µM; activity change, negative = inhibition: at the top concentration; further: nearly all actives have a fitted effect of over 50% in size
Outline: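 Relative luminescence units after 20 min with luciferin detection reagent served as read-out. Beforehand, CYP3A4 turned over a proluciferin substrate for 1 h at room temperature with NADPH regeneration, following 10 min compound preincubation.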
Potency means the concentration at half of the fitted maximal effect.

Sequence of Cytochrome P450 3A4 (Homo sapiens) (P08684 whole entry, looked up): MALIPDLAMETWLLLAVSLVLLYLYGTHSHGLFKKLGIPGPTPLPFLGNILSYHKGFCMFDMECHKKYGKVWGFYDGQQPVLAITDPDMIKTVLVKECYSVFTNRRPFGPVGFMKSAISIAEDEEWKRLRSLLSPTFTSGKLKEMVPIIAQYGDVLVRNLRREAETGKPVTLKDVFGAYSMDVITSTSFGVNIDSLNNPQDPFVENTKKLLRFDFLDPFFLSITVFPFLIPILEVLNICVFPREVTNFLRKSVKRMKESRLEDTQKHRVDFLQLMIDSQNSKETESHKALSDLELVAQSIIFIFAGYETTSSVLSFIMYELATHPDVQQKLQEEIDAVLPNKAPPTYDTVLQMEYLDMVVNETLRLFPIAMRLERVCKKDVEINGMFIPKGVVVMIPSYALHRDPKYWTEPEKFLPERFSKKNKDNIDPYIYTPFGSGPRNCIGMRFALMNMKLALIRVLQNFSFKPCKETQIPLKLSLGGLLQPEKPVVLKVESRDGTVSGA

Question: With `C=CCN=C=S` as the compound, how does the Potency read?
Answer: Its Potency is “inactive”.

Question: With `O=C(O)C1C(C(=O)O)C2(Cl)C(Cl)=C(Cl)C1(Cl)C2(Cl)Cl` (stereo not given) as the compound, how does the Potency read?
Answer: The Potency was “inactive”.

Question: How did the Potency turn out when `N#Cc1ccccn1` was run?
Answer: Its Potency is “inactive”.

Question: `[N-]=[N+]=CC(=O)OC[C@H](N)C(=O)O` was tested. Which Potency did it give?
Answer: The Potency was “inactive”.

Question: With `CN(C)NC(=O)CCC(=O)O` as the compound, how does the Potency read?
Answer: The Potency was “inactive”.

Question: With `CC(=O)C1CCOC1=O` (stereo not given) as the compound, how does the Potency read?
Answer: Its Potency is “inactive”.

Question: Which Potency does the source give for `O=C(O)Cc1ccccc1` here?
Answer: The Potency was “inactive”.

Question: How did the Potency turn out when `c1ccc2c(c1)CCCC2` was run?
Answer: The Potency was “inactive”.

Question: How did the Potency turn out when `CC(=O)/C=C/c1ccccc1` was run?
Answer: Its Potency is “inactive”.

Question: `C/C=C/c1ccc2c(c1)OCO2` was tested. Which “activity change, negative = inhibition” value did it give?
Answer: Its value is -36.9% (inactive).

Question: For `Cc1cccc(C)c1N`, which Potency is on record?
Answer: The Potency was “inactive”.

Question: `COc1nc(NC(C)C)nc(NC(C)C)n1` was tested. Which Potency did it give?
Answer: The Potency was “inactive”.

Question: `N#Cc1cccc(C#N)c1` was tested. Which Potency did it give?
Answer: The Potency was “inactive”.

Question: `Nc1cccc(Cl)c1` was tested. Which “activity change, negative = inhibition” value did it give?
Answer: Its value is -19.9% (inactive).

Question: `OC[C@@H](O)[C@H]1O[C@@H]2O[C@H](C(Cl)(Cl)Cl)O[C@@H]2[C@H]1O` was tested. Which Potency did it give?
Answer: Its Potency is “inactive”.

Question: `Nc1nc(N)nc(NC2CC2)n1` was tested. Which Potency did it give?
Answer: Its Potency is “inactive”.

Question: For `Cc1ccc(N=C=O)cc1N=C=O`, which Potency is on record?
Answer: The Potency was 5.78 µM (active) and 2.82 µM (active) and inactive.

Question: How did the Potency turn out when `CN(C)C(=O)Cl` was run?
Answer: The Potency was “inactive”.

Question: How did the Potency turn out when `Cc1ccc(O)c(C)c1` was run?
Answer: The Potency was “inactive”.

Question: `C=CC#N` was tested. Which Potency did it give?
Answer: The Potency was “inactive”.

Question: With `CCCCCCCCCCCCCCCCCC(=O)O` as the compound, how does the Potency read?
Answer: The Potency was “inactive”.

Question: With `CC12CC1(C)C(=O)N(c1cc(Cl)cc(Cl)c1)C2=O` (stereo not given) as the compound, how does the “activity change, negative = inhibition” value read?
Answer: The value was 9.19% (inactive).

Question: For `C=C(C)C(=O)OCC(CC)CCCC` (stereo not given), which Potency is on record?
Answer: The Potency was “inactive”.

Question: `CC[N+](=O)[O-]` was tested. Which Potency did it give?
Answer: Its Potency is “inactive”.

Question: For `O=C(O)C(Br)Br`, which Potency is on record?
Answer: The Potency was “inactive”.
